The record followed here is ChEMBL document CHEMBL3988442, “University of Dundee, Small-Polar-MMV Screening Library” (2021).

For some of these results: Potency and affinity values are given separately.

What all share (parameters): scale not given: direction of the effect not stated beside the values
Experiment [1] has as its target Protein translocase subunit SecA (Escherichia coli (strain K12)) (UniProt P10408). As to the kind of experiment: Assay to Identify E. coli SecA ATPase Inhibitors. It is filed as functional. The settings on record: 30 µM.
The target of experiment [2] is T1, Ubiquitin-activating enzyme e1, putative (Leishmania donovani (strain BPK282A1)) (UniProt E9BSI1).
T1 sequence (whole entry): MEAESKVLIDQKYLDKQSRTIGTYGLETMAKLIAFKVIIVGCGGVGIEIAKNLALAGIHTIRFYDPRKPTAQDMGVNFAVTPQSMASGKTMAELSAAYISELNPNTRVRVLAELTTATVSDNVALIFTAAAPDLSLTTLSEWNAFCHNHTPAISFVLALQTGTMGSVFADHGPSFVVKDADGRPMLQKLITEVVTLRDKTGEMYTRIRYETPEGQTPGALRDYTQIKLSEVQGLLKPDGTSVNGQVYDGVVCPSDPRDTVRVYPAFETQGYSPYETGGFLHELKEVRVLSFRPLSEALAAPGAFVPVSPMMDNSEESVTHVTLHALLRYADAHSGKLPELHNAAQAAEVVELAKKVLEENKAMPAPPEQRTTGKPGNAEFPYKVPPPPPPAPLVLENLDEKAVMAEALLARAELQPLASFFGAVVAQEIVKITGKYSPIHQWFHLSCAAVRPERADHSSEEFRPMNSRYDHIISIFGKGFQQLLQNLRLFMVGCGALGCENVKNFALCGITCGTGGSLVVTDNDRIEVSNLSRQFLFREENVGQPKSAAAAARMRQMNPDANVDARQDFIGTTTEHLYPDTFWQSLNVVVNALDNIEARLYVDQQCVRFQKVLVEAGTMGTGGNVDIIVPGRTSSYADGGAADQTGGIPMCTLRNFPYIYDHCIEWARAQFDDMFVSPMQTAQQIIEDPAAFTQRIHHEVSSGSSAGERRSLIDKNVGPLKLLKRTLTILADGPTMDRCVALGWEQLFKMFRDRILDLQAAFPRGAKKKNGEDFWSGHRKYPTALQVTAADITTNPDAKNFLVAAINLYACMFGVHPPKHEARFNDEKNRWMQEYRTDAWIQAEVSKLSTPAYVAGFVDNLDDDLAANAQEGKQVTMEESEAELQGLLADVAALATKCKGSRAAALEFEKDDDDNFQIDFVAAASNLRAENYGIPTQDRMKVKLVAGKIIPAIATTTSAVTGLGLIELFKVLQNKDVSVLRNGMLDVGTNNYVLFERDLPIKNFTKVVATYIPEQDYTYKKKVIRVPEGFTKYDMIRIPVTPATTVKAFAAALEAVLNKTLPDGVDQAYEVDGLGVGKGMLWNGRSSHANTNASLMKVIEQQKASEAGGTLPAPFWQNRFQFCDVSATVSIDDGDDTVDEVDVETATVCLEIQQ
As to the kind of experiment: Leishmania donovani Ubiquitin Activating Enzyme (LdE1). Type of experiment: functional. The settings on record: 30 µM.

Experiment [3] has as its target AMP-activated protein kinase, AMPK (Homo sapiens) (UniProt P54646+O43741+P54619+Q9UGJ0+Q9Y478+Q13131+Q9UGI9). As to the kind of experiment: AMP-dependent Kinase enzyme assay. An in vitro enzyme assay that detects ADP turnover that is directly proportional to AMPK activity. This uses naive AMPK that is activated during the assay with MK-8722. Type of experiment: functional. As to conditions: 30 µM.

For experiment [4], the target named is Sialic acid-binding Ig-like lectin 9 (Homo sapiens) (UniProt Q9Y336). As to the kind of experiment: Hs-Siglec9 ALPHAscreen SOP 20170721. The settings on record: 10 µM.
Sialic acid-binding Ig-like lectin 9 (Homo sapiens), sequence (Q9Y336 whole entry): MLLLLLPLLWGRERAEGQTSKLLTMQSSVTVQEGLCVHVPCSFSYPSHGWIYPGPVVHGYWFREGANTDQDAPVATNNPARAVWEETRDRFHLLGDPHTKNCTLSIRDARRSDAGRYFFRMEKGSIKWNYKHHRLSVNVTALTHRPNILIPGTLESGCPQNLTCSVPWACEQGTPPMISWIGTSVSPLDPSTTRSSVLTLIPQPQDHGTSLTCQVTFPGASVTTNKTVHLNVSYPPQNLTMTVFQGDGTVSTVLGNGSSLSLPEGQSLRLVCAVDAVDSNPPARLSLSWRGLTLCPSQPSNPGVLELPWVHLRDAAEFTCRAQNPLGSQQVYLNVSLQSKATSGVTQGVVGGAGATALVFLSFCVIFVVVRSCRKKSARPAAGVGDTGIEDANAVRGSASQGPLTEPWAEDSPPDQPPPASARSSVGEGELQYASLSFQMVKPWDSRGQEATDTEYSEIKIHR
Experiment [5] concerns Trypanosoma cruzi. As to the kind of experiment: Trypanosoma cruzi phosphomannomutase and mannose-1-phosphate guanylyltransferase assay. As to conditions: 10 µM. Type of experiment: functional.
Experiment [6] deals with T2, Arginase-2, mitochondrial (Homo sapiens) (UniProt P78540).
T2 sequence (whole entry): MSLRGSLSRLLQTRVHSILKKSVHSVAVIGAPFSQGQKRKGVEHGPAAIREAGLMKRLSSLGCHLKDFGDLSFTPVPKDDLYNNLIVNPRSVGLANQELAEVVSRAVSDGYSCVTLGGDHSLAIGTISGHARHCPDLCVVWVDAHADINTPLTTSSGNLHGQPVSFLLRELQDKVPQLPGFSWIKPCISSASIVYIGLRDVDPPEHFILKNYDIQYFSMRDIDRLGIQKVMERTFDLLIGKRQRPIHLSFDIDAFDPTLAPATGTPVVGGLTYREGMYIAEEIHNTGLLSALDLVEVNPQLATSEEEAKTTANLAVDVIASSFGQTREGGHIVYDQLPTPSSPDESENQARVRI
The experiment in a line: in vitro enzyme assay to detect the production of urea directly proportional to the activity of Arginase II. Note: in the data most compounds retested in dose-response had high values. It is filed as functional. The settings on record: 33.3 µM.

The target of experiment [7] is T3, Proteasome subunit beta (Trypanosoma cruzi) (UniProt O96673).
T3 sequence (whole entry): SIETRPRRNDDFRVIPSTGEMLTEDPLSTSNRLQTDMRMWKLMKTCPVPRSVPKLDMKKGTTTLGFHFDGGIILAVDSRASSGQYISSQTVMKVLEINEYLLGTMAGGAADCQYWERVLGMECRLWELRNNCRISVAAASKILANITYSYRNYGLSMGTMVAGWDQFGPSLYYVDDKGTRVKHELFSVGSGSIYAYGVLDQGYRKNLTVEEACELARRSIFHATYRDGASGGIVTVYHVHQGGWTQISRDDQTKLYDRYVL
As to the kind of experiment: Trypanosoma cruzi proteasome chymotrypsin-like activity (TcProtChymo) assay. Note: in the data most compounds retested in dose-response had high values. The settings on record: 9.37 µM. It is filed as functional.

The species entered for experiment [8] is Homo sapiens. As to the kind of experiment: To identify inhibition of the IFN signalling (Jak-Stat) pathway via expression of an eGFP reporter gene under the control of an IFN-stimulated response element (ISRE) containing MxA promoter. Type of experiment: functional. The settings on record: 30 µM.
For experiment [9], the target named is T4, Tyrosyl-tRNA synthetase, putative (Trypanosoma cruzi (strain CL Brener)) (UniProt Q4DSP6).
T4 sequence (whole entry): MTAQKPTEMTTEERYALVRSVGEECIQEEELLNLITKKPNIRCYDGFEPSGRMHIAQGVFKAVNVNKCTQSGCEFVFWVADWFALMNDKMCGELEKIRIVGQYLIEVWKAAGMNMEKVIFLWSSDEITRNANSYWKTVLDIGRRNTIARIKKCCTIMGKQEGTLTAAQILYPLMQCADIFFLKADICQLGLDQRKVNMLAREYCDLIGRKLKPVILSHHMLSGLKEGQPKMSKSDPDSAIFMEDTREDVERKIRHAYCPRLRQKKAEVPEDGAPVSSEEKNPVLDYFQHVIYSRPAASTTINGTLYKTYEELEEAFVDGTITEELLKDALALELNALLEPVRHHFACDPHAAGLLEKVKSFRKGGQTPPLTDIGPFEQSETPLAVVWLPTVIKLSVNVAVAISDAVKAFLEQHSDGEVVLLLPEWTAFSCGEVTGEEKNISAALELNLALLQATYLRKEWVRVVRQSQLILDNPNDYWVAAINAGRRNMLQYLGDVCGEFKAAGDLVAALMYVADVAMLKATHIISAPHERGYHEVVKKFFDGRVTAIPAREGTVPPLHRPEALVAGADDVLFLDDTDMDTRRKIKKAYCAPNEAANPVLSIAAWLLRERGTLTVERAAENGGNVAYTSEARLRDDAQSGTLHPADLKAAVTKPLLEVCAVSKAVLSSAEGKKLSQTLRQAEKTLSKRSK
The experiment in a line: Trypanosoma cruzi tyrosyl tRNA synthetase (TcYRS) _High Tyrosine SOP. Note: in the data most compounds retested in dose-response had high values. Type of experiment: functional. The settings on record: 30 µM.

In experiment [10] the target is T4, Tyrosyl-tRNA synthetase, putative (Trypanosoma cruzi (strain CL Brener)). The experiment in a line: Trypanosoma cruzi tyrosyl tRNA synthetase (TcYRS) SOP. It is filed as functional. As to conditions: 30 µM.
In experiment [11] the target is Chromo domain-containing protein 1 (Saccharomyces cerevisiae (strain ATCC 204508 / S288c) (Baker's yeast)) (UniProt P32657). As to the kind of experiment: ScCHD-1 Enzyme Inhibition Assay. Note: in the data most compounds retested in dose-response had high values. It is filed as functional. As to conditions: 30 µM.
Chromo domain-containing protein 1 (Saccharomyces cerevisiae (strain ATCC 204508 / S288c) (Baker's yeast)), sequence (P32657 whole entry, the tested form may be a part): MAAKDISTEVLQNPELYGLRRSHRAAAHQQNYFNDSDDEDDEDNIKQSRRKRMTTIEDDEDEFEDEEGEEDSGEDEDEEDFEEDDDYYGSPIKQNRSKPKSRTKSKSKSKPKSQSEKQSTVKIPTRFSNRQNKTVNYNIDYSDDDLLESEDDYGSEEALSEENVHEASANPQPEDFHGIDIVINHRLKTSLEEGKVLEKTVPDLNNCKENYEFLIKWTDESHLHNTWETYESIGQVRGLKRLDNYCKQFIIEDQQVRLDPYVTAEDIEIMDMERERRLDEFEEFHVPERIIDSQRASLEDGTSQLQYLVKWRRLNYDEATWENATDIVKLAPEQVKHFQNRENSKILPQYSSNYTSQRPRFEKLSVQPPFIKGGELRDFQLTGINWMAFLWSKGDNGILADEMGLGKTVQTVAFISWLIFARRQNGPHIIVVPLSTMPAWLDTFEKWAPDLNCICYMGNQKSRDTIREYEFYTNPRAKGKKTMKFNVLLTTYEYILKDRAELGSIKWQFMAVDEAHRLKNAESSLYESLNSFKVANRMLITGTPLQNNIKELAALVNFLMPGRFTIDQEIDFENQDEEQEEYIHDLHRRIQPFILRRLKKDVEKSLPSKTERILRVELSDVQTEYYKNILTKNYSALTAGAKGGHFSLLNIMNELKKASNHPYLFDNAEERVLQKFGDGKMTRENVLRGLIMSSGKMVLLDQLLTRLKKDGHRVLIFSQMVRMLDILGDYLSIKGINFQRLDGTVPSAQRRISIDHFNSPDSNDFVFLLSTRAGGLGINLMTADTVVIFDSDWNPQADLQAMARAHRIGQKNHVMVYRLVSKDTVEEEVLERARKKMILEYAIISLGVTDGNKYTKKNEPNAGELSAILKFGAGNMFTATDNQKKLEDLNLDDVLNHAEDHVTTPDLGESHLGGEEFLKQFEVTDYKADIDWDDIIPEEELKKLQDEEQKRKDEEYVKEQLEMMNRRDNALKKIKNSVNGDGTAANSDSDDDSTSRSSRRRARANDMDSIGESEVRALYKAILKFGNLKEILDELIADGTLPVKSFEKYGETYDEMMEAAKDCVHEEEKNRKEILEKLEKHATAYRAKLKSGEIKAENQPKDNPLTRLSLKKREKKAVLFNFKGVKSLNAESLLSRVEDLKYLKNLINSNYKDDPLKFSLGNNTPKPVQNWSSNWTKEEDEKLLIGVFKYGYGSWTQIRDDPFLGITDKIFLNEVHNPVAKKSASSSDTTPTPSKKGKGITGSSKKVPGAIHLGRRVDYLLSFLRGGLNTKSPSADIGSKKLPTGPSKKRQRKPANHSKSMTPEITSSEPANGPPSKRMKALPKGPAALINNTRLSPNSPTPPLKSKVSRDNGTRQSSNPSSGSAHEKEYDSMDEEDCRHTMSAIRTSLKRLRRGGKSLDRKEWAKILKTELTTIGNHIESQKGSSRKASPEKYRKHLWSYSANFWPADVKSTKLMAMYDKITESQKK

Protein translocase subunit SecA (Escherichia coli (strain K12)), sequence (P10408 whole entry): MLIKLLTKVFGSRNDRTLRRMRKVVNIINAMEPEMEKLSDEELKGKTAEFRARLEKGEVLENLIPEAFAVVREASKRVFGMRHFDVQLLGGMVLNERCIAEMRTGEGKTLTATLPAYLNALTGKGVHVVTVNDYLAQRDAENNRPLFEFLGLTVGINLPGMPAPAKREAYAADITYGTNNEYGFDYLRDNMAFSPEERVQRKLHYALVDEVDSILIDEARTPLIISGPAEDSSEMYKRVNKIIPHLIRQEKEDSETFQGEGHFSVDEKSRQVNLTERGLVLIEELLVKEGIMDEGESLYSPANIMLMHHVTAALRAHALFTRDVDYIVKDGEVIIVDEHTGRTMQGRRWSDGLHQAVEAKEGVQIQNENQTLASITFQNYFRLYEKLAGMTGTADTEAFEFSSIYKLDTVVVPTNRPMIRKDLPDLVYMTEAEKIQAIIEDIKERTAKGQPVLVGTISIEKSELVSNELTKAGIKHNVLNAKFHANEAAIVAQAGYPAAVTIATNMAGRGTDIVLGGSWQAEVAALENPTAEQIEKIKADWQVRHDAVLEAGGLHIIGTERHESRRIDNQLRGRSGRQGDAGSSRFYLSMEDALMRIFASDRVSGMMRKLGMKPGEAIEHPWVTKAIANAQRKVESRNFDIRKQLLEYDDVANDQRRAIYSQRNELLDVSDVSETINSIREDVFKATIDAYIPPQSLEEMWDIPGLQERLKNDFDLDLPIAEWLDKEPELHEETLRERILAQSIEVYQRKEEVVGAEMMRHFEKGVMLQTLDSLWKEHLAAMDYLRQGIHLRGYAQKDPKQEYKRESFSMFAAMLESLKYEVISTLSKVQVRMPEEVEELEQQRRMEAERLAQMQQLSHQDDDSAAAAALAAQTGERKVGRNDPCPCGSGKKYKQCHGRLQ

Consider `CN1CCN(C(=O)[C@H]2C[C@@H]3CCN(c4ncc(F)cn4)C[C@@H]3O2)CC1`, for which the Percent Effect is 1.76% in [1]; 8% in experiment [2]; 10% in experiment [3]; 14.4% in experiment [4]; -2.51% in experiment [5]; -53.2% in [6]. The Percent Effect in [7] is 10.3%; in experiment [8], 7.21%; in experiment [9], 0%; in experiment [10] it was 17.5%; in experiment [11] it was -8.06%.

On to `CC(O)CN1CCN(C(=O)c2ccc(Cn3cccn3)cc2)CC1` (stereo unspecified), for which the Percent Effect in experiment [1] is -4.02%; in experiment [2] it was 18.9%; in [3] it was -8.57%; in experiment [4] it was 7.3%; in experiment [5] it was 7.08%; in experiment [6], -9.22%. Moreover, the Percent Effect was 6.67% in experiment [7]; 3.34% in experiment [8]; 7.39% in [9]; 25.9% in experiment [10]; -12.3% in [11].

Regarding `Cc1nc(C)n(CC2CCCN2CCCOc2ccc(F)cc2)n1` (stereo unspecified), the Percent Effect was -4.9% in [1]; -15.2% in experiment [2]; -12.2% in experiment [3]; -1.58% in [4]; 7.84% in experiment [5]; 0% in [6]. The Percent Effect in experiment [7] was 8.93%; in experiment [8], 7.36%; in experiment [9] it was 8.37%; in [10], 13.9%; in experiment [11], -6.25%.

With `CC1CCN(C(=O)CN(Cc2ccco2)C2CC2)CC1`, the Percent Effect in experiment [1] is -1.66%; in experiment [2] it was 2.6%; in experiment [3], 6.73%; in experiment [4], 0.322%; in experiment [5] it was 6.95%; in [6], -1.47%. The Percent Effect in experiment [7] was 7.84%; in experiment [8], 3.81%; in experiment [9] it was 1.91%; in [10], 7.06%; in [11], -5.98%.

In the case of `OCCn1nccc1C1CCN(CCCOc2ccc(F)cc2)CC1`, the Percent Effect in experiment [1] was -5.89%; in experiment [2], 0%; in [3], -3.35%; in experiment [4], 3.53%; in experiment [5] it was -0.28%; in experiment [6], -2.88%. Besides, the Percent Effect was -3.64% in experiment [7]; -5.47% in experiment [8]; 9.36% in experiment [9]; 16.1% in experiment [10]; -0.509% in experiment [11].

With `Cc1nc(C(=O)N2CCCC(c3cccc(-n4ccnc4)n3)C2)co1` (stereo unspecified), the Percent Effect was -7.87% in experiment [1]; 1.35% in experiment [2]; 2.78% in experiment [3]; 1.23% in experiment [4]; -5.34% in experiment [5]; -2.55% in [6]. Besides, the Percent Effect in experiment [7] is 10.1%; in experiment [8], 12.6%; in experiment [9] it was 0%; in experiment [10], 1.3%; in [11], -6.74%.

As for `CNC(=O)c1cccc(NC(=O)Cn2nc(-c3cccs3)oc2=O)c1`, the Percent Effect in experiment [1] is -8.44%; in [2] it was 13.5%; in [3], 133%; in experiment [4], 18.8%; in [5], 9.38%; in experiment [6] it was -0.924%. In addition, the Percent Effect in experiment [7] is 4.13%; in experiment [8], -0.599%; in experiment [9], 6.93%; in [10], 13.4%; in experiment [11], -2.88%.

For `O=C(c1ccc(Br)s1)N1CCN(Cc2ccc(OC(F)(F)F)cc2)CC1`, the Percent Effect is -0.131% in experiment [1]; -13.7% in [2]; 41.1% in [3]; 2.45% in [4]; -3.72% in experiment [5]; -1.82% in experiment [6]. Further, the Percent Effect in experiment [7] was 19%; in [8], 8.24%; in experiment [9], 1.07%; in experiment [10], -2.5%; in experiment [11] it was -11.7%.

On to `CC(C)CCn1c(=O)nc2n1C(=O)N(c1ccc(F)cc1)C2`, for which the Percent Effect in experiment [1] was -5.09%; in [2] it was -2.63%; in experiment [3], 10.5%; in [4], -4.96%; in experiment [5], -1.46%; in experiment [6], -10.7%. Further, the Percent Effect is 12.4% in experiment [7]; 13.5% in experiment [8]; -2.13% in experiment [9]; -10.4% in [10]; 15.2% in experiment [11].

On to `O=C(NC1CC1)c1cc(NC(=O)N2CCCC(O)C2)ccc1Cl` (stereo unspecified), for which the Percent Effect in [1] was -1.73%; in [2] it was 11%; in experiment [3] it was 1.28%; in experiment [4] it was 3.66%; in [5], -5.36%; in experiment [6] it was 1.6%. The Percent Effect was 16.4% in [7]; -0.927% in experiment [8]; 6.25% in experiment [9]; 13.6% in experiment [10]; 1.44% in [11].

In the case of `O=C(c1ccco1)N1CCOCC2(C1)CN(c1ccccc1)C(=O)CO2` (stereo unspecified), the Percent Effect in [1] is -3.5%; in experiment [2], 2.67%; in [3] it was 5.75%; in [4], 17.4%; in [5], -3.86%; in experiment [6], -27.8%. For the same molecule, the Percent Effect in [7] was -1.54%; in experiment [8], 5.08%; in experiment [9], 2.08%; in [10], -2.5%; in [11], -5.45%.
